In PubChem BioAssay (NCATS):
Inconclusive results are not listed. The source made the active and inactive calls. Calls come from the whole dose curve; as a rule, active = well fitted curve in the direction sought with a large enough effect; inconclusive = small, poorly fitted or top-dose-only effect, or another doubt; inactive = no such curve, though single readings can be large; an effect the other way counts as inactive or inconclusive.

Key:
[1] = Quantitative High-Throughput drug screen in 47 multiple myeloma cell lines against the NCATS MIPE library collection: KMS12BM_JCRB cell viability assay (AID 1918971); note: nearly all actives have a fitted effect of over 35% in size
In short: (§1)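 Myeloma cell lines, 500 cells per well, exposed to MIPE 4.0 library compounds for 48 h at 37C, 5% CO2. Viability from ATP by CellTiter-Glo luminescence; normalised to DMSO (100%) and media-only (0%) wells.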

[2] = Quantitative High-Throughput drug screen in 47 multiple myeloma cell lines against the NCATS MIPE library collection: KMS12PE_JCRB cell viability assay (AID 1918972); note: nearly all actives have a fitted effect of over 30% in size
In short: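 Approved and investigational drugs from MIPE 4.0 were added by pin tool to 500 cells per well. After 48 hours at 37C, ATP-based CellTiter-Glo luminescence indicated remaining viability.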

[3] = Quantitative High-Throughput drug screen in 47 multiple myeloma cell lines against the NCATS MIPE library collection: KMS20_JCRB cell viability assay (AID 1918973); note: nearly all actives have a fitted effect of over 45% in size
In short: as §1

[4] = Quantitative High-Throughput drug screen in 47 multiple myeloma cell lines against the NCATS MIPE library collection: KMS26_JCRB cell viability assay (AID 1918975); note: nearly all actives have a fitted effect of over 45% in size
In short: as §1

[5] = Quantitative High-Throughput drug screen in 47 multiple myeloma cell lines against the NCATS MIPE library collection: MMM1_PLB cell viability assay (AID 1918976); note: nearly all actives have a fitted effect of over 35% in size
In short: (§2)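 MIPE 4.0 approved/investigational drugs; 500 cells/well; 48 h 37 °C humidified 5% CO2; CTG luminescence readout; DMSO = 100%, media = 0% viability.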

[6] = Quantitative High-Throughput drug screen in 47 multiple myeloma cell lines against the NCATS MIPE library collection: MOLP8_DSMZ cell viability assay (AID 1918977); note: nearly all actives have a fitted effect of over 45% in size
In short: as §2

[7] = Quantitative High-Throughput drug screen in 47 multiple myeloma cell lines against the NCATS MIPE library collection: NCIH929_DSMZ cell viability assay (AID 1918978); note: nearly all actives have a fitted effect of over 35% in size
In short: as §2

[8] = Quantitative High-Throughput drug screen in 47 multiple myeloma cell lines against the NCATS MIPE library collection: OCIMY1_PLB cell viability assay (AID 1918979); note: nearly all actives have a fitted effect of over 35% in size
In short: as §2

[9] = Quantitative High-Throughput drug screen in 47 multiple myeloma cell lines against the NCATS MIPE library collection: MM1S_ATCC cell viability assay (AID 1918980); note: nearly all actives have a fitted effect of over 45% in size
In short: as §2

[10] = Quantitative High-Throughput drug screen in 47 multiple myeloma cell lines against the NCATS MIPE library collection: KMS21BM_JCRB cell viability assay (AID 1918974); conditions: ATP luminescence, 48 h; viability: at 45.8 µM (top of the series)
In short: as §1
Potency is the fitted concentration of half-maximal effect.

SMILES	Potency [1]	Potency [2]	Potency [3]	Potency [4]	Potency [5]	Potency [6]	Potency [7]	Potency [8]	Potency [9]	Potency [10]
Cc1ccc2nc(NCCN)c3ncc(C)n3c2c1	3.72 µM (active)	9.35 µM (active)	6.62 µM (active)	2.64 µM (active)	2.64 µM (active)	4.18 µM (active)	5.9 µM (active)	14.8 µM (active)	1.66 µM (active)	
CC(C(C)N1CC(=O)NC(=O)C1)N1CC(=O)NC(=O)C1 (centres undefined)	0.59 µM (active)	1.32 µM (active)	inactive			0.0105 µM (active)	inactive	inactive	inactive	0.332 µM (active)
CCOC(=O)N1CCN([N+]([O-])=NOc2ccc([N+](=O)[O-])cc2[N+](=O)[O-])CC1	1.48 µM (active)	8.33 µM (active)	1.18 µM (active)	0.833 µM (active)	3.72 µM (active)	2.35 µM (active)	1.32 µM (active)	7.43 µM (active)	1.87 µM (active)	
CC[C@@]1([C@@H]2O[C@@H]([C@H]3O[C@@](O)(CO)[C@H](C)C[C@H]3C)C[C@H]2C)CC[C@H]([C@]2(C)CC[C@]3(C[C@H](O)[C@@H](C)[C@@H]([C@@H](C)[C@@H](OC)[C@H](C)C(=O)O)O3)O2)O1	0.0457 µM (active)	0.0911 µM (active)	0.0512 µM (active)	0.182 µM (active)	0.575 µM (active)				0.182 µM (active)	0.144 µM (active)
COc1ccc(C[C@@H](C)[C@@H](C)Cc2ccc(OC)c(OC)c2)cc1OC	0.662 µM (active)	0.372 µM (active)	2.35 µM (active)	0.59 µM (active)	5.9 µM (active)	2.96 µM (active)	1.87 µM (active)			
CCOC(=O)[C@H](CCc1ccccc1)N[C@@H](C)C(=O)N1[C@@H](C(=O)O)C[C@H]2CCC[C@@H]21	23.5 µM (active)	7.43 µM (active)	4.69 µM (active)				7.43 µM (active)	26.4 µM (active)	2.64 µM (active)	5.26 µM (active)
COc1cc(OC)cc(-c2ccc3ncc4ccc(=O)n(-c5ccc(N6CCNCC6)c(C(F)(F)F)c5)c4c3c2)c1	5.26 µM (active)	3.72 µM (active)	4.18 µM (active)	5.9 µM (active)		4.18 µM (active)	3.72 µM (active)	14.8 µM (active)	3.32 µM (active)	5.26 µM (active)
C[C@H](NCc1ccc(OCc2cccc(F)c2)cc1)C(N)=O	8.33 µM (active)	1.87 µM (active)	2.35 µM (active)	18.7 µM (active)	11.8 µM (active)	2.64 µM (active)	2.64 µM (active)	10.5 µM (active)	9.35 µM (active)	
O=C(CCCCCCC(=O)Nc1cccnc1)NO	1.87 µM (active)	2.96 µM (active)	3.32 µM (active)	3.72 µM (active)		3.32 µM (active)	3.72 µM (active)	14.8 µM (active)	3.32 µM (active)	2.35 µM (active)
CCNC(=O)c1cc2c(-c3cc(OCCN4CCCC4)c(Cl)cc3Cl)nc(N)nc2s1	1.48 µM (active)	0.418 µM (active)	1.66 µM (active)	2.35 µM (active)	2.96 µM (active)	0.743 µM (active)	0.935 µM (active)	3.32 µM (active)	1.66 µM (active)	
O=C(Nc1nnc(-c2ccco2)o1)c1cc(-c2ccccc2)nc2ccccc12	23.5 µM (active)	18.7 µM (active)	16.6 µM (active)							23.5 µM (active)
O=C(C=CC#Cc1cccc(NS(=O)(=O)c2ccccc2)c1)NO	1.48 µM (active)	1.18 µM (active)	2.35 µM (active)	3.32 µM (active)		0.935 µM (active)	1.18 µM (active)	2.96 µM (active)	1.87 µM (active)	
CCc1ccc(C(=O)Nc2cc(CN3CCN(C)CC3)cc(C(F)(F)F)c2)cc1C#Cc1cnc2ccnn2c1	14.8 µM (active)	5.26 µM (active)	3.72 µM (active)	16.6 µM (active)		18.7 µM (active)		16.6 µM (active)	16.6 µM (active)	
CCC(C=C[C@@H]1OC(=O)C=C[C@H]1C)=C[C@H](C)CC=CC(C)=C[C@@H](C)C(=O)[C@@H](C)[C@H](O)[C@@H](C)CC(C)=CC(=O)O	0.0196 µM (active)	0.0196 µM (active)	0.0088 µM (active)	0.0311 µM (active)		0.0196 µM (active)	0.0196 µM (active)	0.0277 µM (active)	0.0156 µM (active)	
COc1cccc2c1C(=O)c1c(O)c3c(c(O)c1C2=O)C[C@@](O)(C(=O)CO)C[C@@H]3O[C@H]1C[C@H](N)[C@H](OC2CCCCO2)[C@H](C)O1 (some centres undefined)	2.09 µM (active)	inactive	1.18 µM (active)	2.96 µM (active)	1.18 µM (active)			14.8 µM (active)		
c1cc(N[C@@H]2CCNC2)nc(-c2cnc3ccc(-c4cn[nH]c4)cn23)c1	16.6 µM (active)	16.6 µM (active)	11.8 µM (active)	14.8 µM (active)		2.96 µM (active)	13.2 µM (active)	inactive		

SMILES	Potency [1]	Potency [2]	Potency [3]	Potency [4]	Potency [5]	Potency [6]	Potency [7]	Potency [8]	Potency [9]	Potency [10]
O=C1NC(=O)[C@@H](c2cn3c4c(cccc24)CCC3)[C@H]1c1c[nH]c2ccccc12	0.209 µM (active)	0.148 µM (active)	0.105 µM (active)	16.6 µM (active)			11.8 µM (active)		18.7 µM (active)	
CC(C)NC[C@@H](C(=O)N1CCN(c2ncnc3c2[C@H](C)C[C@H]3O)CC1)c1ccc(Cl)cc1	6.62 µM (active)	0.469 µM (active)	0.743 µM (active)	1.32 µM (active)	0.0264 µM (active)	0.296 µM (active)		16.6 µM (active)	0.0469 µM (active)	
CC(=O)NCC(=O)N1[C@H]2CC[C@H]1c1cc(Nc3ncc(C(F)(F)F)c(NC4CCC4)n3)ccc12	9.35 µM (active)	0.105 µM (active)	1.32 µM (active)	5.26 µM (active)	1.66 µM (active)	2.64 µM (active)	0.935 µM (active)	14.8 µM (active)	3.32 µM (active)	
C[C@@H]1C(=O)O[C@H]2CC34[C@H]5C[C@@H](C(C)(C)C)C36[C@H](OC(=O)[C@@H]6O)O[C@@]4(C(=O)O5)[C@]21O (some centres undefined)	inactive	inactive	inactive	inactive			inactive			
COc1cc(C)c(Sc2cnc(NC(=O)c3ccc(CNC(C)C(C)(C)C)cc3)s2)cc1C(=O)N1CCN(C(C)=O)CC1 (centres undefined)	16.6 µM (active)	5.26 µM (active)	3.72 µM (active)	16.6 µM (active)			3.32 µM (active)	14.8 µM (active)	4.18 µM (active)	
CC(C=CC1=C(C)CCCC1(C)C)=CC=CC(C)=CC(=O)Nc1ccc(O)cc1	17.1 µM (active)	3.82 µM (active)	15.2 µM (active)	19.1 µM (active)	21.5 µM (active)		21.5 µM (active)	21.5 µM (active)	48.1 µM (active)	
O=C1c2c(O)cccc2[C@@H]([C@@H]2O[C@H](CO)[C@@H](O)[C@H](O)[C@H]2O)c2cc(CO)cc(O)c21	inactive	inactive	inactive	inactive		inactive	inactive	inactive		
CN(CC(=O)N(Cc1ccc(C2CCCCC2)cc1)c1ccc(C(=O)O)c(O)c1)S(=O)(=O)c1c(F)c(F)c(F)c(F)c1F	29.6 µM (active)	7.43 µM (active)	6.62 µM (active)	20.9 µM (active)	20.9 µM (active)		4.18 µM (active)	33.2 µM (active)		
COc1cc(CCc2cc(NC(=O)c3ccc(N4C[C@@H](C)N[C@@H](C)C4)cc3)n[nH]2)cc(OC)c1	11.8 µM (active)	16.6 µM (active)	4.69 µM (active)	20.9 µM (active)	16.6 µM (active)	18.7 µM (active)	10.5 µM (active)		20.9 µM (active)	
CC1(C)O[C@@H]2C[C@H]3[C@@H]4CCC5=CC(=O)C=C[C@]5(C)[C@@H]4[C@@H](O)C[C@]3(C)[C@]2(C(=O)CO)O1	inactive	inactive	6.62 µM (active)	inactive			16.6 µM (active)	inactive	0.296 µM (active)	
C[C@@H](Oc1ccc2[nH]nc(C=Cc3cnn(CCO)c3)c2c1)c1c(Cl)cncc1Cl	23.5 µM (active)	inactive	4.18 µM (active)	8.33 µM (active)		0.469 µM (active)	0.235 µM (active)	11.8 µM (active)	6.62 µM (active)	
CCS(=O)(=O)Nc1ccc2[nH]c(O)c(C(=Nc3ccc(CN4CCCCC4)cc3)c3ccccc3)c2c1	13.2 µM (active)	0.148 µM (active)	0.296 µM (active)	0.469 µM (active)	0.209 µM (active)		0.105 µM (active)	5.9 µM (active)	0.469 µM (active)	
C#C[C@]1(O)CC[C@@H]2[C@@H]3CCc4cc(O)ccc4[C@H]3CC[C@@]21C	20.9 µM (active)	16.6 µM (active)	14.8 µM (active)	3.72 µM (active)	14.8 µM (active)		3.72 µM (active)		11.8 µM (active)	
COc1cc(C=CC(=O)CC(=O)C=Cc2ccc(O)c(OC)c2)ccc1O	19.1 µM (active)	7.62 µM (active)	6.05 µM (active)	48.1 µM (active)	38.2 µM (active)		3.4 µM (active)	21.5 µM (active)		
C=CCNc1c(O)cc2c(O)c1C[C@@H](C)C[C@H](OC)[C@@H](O)[C@@H](C)C=C(C)[C@H](OC(N)=O)[C@@H](OC)C=CC=C(C)C(=O)N2	0.332 µM (active)	0.105 µM (active)	0.372 µM (active)	1.32 µM (active)	8.33 µM (active)	0.332 µM (active)	0.418 µM (active)	1.48 µM (active)	1.18 µM (active)	
